# Data as given in ChEMBL document CHEMBL3988442, “University of Dundee, Small-Polar-MMV Screening Library” (2021).
# For some assays here: Measured potencies and affinities stand elsewhere.
# Columns and labels:
# Design in all cases: scale not given: direction of the effect not stated beside the values
# [1] = target: Protein translocase subunit SecA (Escherichia coli (strain K12)) (UniProt P10408); assay: Assay to Identify E. coli SecA ATPase Inhibitors; assay type: functional; details: 30 µM
# [2] = target: T1, Ubiquitin-activating enzyme e1, putative (Leishmania donovani (strain BPK282A1)) (UniProt E9BSI1); assay: Leishmania donovani Ubiquitin Activating Enzyme (LdE1); assay type: functional; details: 30 µM
# T1 sequence (whole entry): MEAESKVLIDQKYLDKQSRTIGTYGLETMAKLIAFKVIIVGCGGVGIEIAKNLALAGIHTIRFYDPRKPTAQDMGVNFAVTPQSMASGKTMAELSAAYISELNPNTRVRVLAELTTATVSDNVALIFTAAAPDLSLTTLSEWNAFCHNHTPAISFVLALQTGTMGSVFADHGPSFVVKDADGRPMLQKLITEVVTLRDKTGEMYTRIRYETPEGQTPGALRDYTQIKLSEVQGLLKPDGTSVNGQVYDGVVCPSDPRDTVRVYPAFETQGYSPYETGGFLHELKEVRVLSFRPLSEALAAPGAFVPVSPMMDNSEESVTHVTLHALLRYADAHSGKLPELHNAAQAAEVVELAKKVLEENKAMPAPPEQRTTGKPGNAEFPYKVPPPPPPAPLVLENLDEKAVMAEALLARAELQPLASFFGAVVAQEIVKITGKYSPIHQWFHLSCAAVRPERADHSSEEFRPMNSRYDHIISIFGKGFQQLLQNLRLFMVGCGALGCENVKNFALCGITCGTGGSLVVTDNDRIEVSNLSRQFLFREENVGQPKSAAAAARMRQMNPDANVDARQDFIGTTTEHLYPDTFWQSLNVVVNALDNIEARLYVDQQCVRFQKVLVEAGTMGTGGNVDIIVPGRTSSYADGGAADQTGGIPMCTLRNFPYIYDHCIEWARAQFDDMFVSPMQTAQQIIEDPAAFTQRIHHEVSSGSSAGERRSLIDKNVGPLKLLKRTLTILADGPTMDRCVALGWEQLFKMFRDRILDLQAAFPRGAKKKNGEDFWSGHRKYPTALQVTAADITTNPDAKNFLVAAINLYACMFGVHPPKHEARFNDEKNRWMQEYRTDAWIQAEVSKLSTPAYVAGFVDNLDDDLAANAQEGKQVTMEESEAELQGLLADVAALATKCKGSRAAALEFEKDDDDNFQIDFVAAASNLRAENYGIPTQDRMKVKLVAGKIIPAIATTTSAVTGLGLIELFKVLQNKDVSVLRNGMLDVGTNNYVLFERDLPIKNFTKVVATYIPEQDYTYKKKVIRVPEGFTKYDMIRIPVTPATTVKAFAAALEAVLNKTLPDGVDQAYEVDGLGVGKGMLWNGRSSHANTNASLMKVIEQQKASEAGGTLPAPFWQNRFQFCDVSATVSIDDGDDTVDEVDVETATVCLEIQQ
# [3] = target: AMP-activated protein kinase, AMPK (Homo sapiens) (UniProt P54646+O43741+P54619+Q9UGJ0+Q9Y478+Q13131+Q9UGI9); assay: AMP-dependent Kinase enzyme assay. An in vitro enzyme assay that detects ADP turnover that is directly proportional to AMPK activity. This uses naive AMPK that is activated during the assay with MK-8722; assay type: functional; details: 30 µM
# [4] = target: Sialic acid-binding Ig-like lectin 9 (Homo sapiens) (UniProt Q9Y336); assay: Hs-Siglec9 ALPHAscreen SOP 20170721; details: 10 µM
# Trypanosoma cruzi = assay: Trypanosoma cruzi phosphomannomutase and mannose-1-phosphate guanylyltransferase assay; assay type: functional; details: 10 µM
# [5] = target: T2, Arginase-2, mitochondrial (Homo sapiens) (UniProt P78540); assay: in vitro enzyme assay to detect the production of urea directly proportional to the activity of Arginase II; assay type: functional; details: 33.3 µM; note: in the data most compounds retested in dose-response had high values
# T2 sequence (whole entry): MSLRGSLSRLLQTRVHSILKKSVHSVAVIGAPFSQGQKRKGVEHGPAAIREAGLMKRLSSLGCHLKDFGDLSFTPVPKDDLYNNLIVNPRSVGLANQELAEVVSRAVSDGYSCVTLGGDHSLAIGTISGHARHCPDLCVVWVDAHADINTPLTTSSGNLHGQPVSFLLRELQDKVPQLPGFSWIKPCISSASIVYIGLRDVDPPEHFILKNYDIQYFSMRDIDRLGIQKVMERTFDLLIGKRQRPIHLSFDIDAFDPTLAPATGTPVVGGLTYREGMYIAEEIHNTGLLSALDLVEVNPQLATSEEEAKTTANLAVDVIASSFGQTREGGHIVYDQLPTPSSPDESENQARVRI
# [6] = target: T3, Proteasome subunit beta (Trypanosoma cruzi) (UniProt O96673); assay: Trypanosoma cruzi proteasome chymotrypsin-like activity (TcProtChymo) assay.; note: in the data most compounds retested in dose-response had high values; assay type: functional; details: 9.37 µM
# T3 sequence (whole entry): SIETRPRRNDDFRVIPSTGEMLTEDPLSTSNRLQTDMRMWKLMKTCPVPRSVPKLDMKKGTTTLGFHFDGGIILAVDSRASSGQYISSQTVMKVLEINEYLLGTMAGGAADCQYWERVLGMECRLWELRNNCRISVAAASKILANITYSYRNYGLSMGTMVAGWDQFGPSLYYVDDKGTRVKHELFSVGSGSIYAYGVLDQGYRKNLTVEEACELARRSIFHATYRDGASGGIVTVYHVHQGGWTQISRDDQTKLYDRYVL
# Homo sapiens = species on record: Homo sapiens; assay: To identify inhibition of the IFN signalling (Jak-Stat) pathway via expression of an eGFP reporter gene under the control of an IFN-stimulated response element (ISRE) containing MxA promoter.; assay type: functional; details: 30 µM
# [7] = target: T4, Tyrosyl-tRNA synthetase, putative (Trypanosoma cruzi (strain CL Brener)) (UniProt Q4DSP6); assay: Trypanosoma cruzi tyrosyl tRNA synthetase (TcYRS) _High Tyrosine SOP; assay type: functional; details: 30 µM; note: in the data most compounds retested in dose-response had high values
# T4 sequence (whole entry): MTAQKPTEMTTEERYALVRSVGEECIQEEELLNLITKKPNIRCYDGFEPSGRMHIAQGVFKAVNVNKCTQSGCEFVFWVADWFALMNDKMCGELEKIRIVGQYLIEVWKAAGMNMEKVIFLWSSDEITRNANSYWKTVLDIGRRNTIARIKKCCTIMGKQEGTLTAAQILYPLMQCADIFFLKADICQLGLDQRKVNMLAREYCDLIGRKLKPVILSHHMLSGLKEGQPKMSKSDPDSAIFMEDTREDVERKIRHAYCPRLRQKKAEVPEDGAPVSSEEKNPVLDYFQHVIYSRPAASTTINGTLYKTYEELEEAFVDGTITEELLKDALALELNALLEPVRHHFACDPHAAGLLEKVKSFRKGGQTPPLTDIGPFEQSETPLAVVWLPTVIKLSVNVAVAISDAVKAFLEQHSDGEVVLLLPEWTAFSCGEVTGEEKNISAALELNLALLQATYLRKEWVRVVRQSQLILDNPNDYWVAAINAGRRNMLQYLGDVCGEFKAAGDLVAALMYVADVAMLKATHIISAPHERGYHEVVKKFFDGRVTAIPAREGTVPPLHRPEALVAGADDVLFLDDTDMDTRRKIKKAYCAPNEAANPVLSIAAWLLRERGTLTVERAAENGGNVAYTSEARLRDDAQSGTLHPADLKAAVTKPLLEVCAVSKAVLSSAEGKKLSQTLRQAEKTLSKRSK
# [8] = target: T4, Tyrosyl-tRNA synthetase, putative (Trypanosoma cruzi (strain CL Brener)); assay: Trypanosoma cruzi tyrosyl tRNA synthetase (TcYRS) SOP; assay type: functional; details: 30 µM
# [9] = target: Chromo domain-containing protein 1 (Saccharomyces cerevisiae (strain ATCC 204508 / S288c) (Baker's yeast)) (UniProt P32657); assay: ScCHD-1 Enzyme Inhibition Assay; assay type: functional; details: 30 µM; note: in the data most compounds retested in dose-response had high values
# Chain of Chromo domain-containing protein 1 (Saccharomyces cerevisiae (strain ATCC 204508 / S288c) (Baker's yeast)) (P32657 whole entry, the tested form may be a part): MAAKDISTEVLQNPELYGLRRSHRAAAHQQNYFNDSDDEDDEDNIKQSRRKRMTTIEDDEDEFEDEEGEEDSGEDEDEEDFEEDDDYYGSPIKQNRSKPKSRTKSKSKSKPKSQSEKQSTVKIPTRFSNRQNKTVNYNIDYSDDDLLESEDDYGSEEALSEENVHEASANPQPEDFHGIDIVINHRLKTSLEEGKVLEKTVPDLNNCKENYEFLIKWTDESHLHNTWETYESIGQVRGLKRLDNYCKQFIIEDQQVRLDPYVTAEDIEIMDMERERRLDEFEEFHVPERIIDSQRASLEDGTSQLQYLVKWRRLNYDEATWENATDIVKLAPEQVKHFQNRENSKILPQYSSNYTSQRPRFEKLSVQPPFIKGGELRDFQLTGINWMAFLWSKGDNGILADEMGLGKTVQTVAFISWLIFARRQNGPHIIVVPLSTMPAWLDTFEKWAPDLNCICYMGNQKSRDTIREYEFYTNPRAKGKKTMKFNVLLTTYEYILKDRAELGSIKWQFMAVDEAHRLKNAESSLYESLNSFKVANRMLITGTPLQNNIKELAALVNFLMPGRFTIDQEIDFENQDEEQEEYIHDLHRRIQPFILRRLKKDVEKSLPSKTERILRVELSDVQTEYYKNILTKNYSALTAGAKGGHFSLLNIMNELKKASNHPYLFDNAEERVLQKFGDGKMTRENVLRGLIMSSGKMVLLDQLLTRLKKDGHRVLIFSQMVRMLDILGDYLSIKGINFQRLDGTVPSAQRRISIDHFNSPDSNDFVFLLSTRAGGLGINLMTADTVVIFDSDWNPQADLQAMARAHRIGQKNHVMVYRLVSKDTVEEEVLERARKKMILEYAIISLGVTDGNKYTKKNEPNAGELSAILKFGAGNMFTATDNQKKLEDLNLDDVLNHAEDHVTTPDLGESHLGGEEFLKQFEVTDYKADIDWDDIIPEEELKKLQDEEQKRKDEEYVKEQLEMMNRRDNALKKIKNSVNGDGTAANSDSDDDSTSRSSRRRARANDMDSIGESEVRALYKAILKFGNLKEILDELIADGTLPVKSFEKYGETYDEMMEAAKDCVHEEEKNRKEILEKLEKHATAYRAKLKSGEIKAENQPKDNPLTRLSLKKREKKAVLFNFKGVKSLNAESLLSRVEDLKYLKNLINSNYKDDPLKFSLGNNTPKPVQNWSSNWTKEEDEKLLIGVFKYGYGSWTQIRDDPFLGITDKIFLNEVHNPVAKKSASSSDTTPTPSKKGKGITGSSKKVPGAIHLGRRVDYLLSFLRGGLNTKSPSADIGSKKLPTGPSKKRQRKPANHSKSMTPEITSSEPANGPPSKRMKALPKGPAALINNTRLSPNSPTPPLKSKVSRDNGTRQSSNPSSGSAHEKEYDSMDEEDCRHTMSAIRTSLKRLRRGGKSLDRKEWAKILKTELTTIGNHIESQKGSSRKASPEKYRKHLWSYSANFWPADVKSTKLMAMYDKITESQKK
# Chain of Protein translocase subunit SecA (Escherichia coli (strain K12)) (P10408 whole entry): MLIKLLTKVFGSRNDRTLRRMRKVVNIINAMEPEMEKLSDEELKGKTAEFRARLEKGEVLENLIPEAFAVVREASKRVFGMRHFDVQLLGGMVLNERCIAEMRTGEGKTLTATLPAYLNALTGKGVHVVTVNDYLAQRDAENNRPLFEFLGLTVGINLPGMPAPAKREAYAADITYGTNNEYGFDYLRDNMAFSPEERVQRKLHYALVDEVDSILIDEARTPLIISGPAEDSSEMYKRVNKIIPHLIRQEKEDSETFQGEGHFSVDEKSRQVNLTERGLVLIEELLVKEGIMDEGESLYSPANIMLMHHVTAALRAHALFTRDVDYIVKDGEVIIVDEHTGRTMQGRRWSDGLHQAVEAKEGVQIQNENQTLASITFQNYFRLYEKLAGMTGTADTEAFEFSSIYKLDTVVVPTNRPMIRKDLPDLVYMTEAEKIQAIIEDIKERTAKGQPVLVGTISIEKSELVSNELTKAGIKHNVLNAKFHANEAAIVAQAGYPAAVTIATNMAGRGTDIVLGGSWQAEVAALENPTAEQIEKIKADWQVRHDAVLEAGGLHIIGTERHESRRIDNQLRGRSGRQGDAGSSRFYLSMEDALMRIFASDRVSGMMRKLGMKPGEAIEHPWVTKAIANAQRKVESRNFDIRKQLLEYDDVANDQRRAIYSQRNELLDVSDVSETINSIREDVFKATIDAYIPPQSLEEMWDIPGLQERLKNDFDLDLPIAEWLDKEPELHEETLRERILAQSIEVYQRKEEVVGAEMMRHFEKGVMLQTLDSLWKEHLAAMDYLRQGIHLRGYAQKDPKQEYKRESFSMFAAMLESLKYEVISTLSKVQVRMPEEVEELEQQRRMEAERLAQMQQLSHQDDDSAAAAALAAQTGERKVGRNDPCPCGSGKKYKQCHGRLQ
# Chain of Sialic acid-binding Ig-like lectin 9 (Homo sapiens) (Q9Y336 whole entry): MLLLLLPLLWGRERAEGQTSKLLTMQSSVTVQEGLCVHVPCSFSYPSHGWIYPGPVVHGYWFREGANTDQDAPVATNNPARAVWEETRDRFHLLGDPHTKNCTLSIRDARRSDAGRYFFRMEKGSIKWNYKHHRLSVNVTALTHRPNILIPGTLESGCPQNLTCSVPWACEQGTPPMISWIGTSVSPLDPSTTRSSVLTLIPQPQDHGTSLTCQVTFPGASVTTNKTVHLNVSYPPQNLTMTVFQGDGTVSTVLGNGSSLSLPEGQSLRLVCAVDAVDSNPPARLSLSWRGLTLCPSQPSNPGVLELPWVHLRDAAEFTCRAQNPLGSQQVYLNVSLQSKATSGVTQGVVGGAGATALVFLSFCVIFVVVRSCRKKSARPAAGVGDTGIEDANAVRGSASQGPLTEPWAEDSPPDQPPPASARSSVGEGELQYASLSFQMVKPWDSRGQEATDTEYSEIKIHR
SMILES,Percent Effect [1] [%],Percent Effect [2] [%],Percent Effect [3] [%],Percent Effect [4] [%],Percent Effect (Trypanosoma cruzi) [%],Percent Effect [5] [%],Percent Effect [6] [%],Percent Effect (Homo sapiens) [%],Percent Effect [7] [%],Percent Effect [8] [%],Percent Effect [9] [%]
Cc1cnc2n(c1=O)CC(C(=O)NC1CC1)CS2 (configuration not stated),-4.55,-21.9,-9.15,-1.37,0.979,4.54,6.21,1.36,2.15,0,-5.19
CCn1cnnc1C1CCN(C(=O)COCCc2ccccc2)CC1,-1.96,7.79,0.519,-7.71,5,-5.26,6.71,-1.88,-2.86,2.35,-12.8
Cc1nn(C)c(N(C)C)c1CNCc1ccccc1CN(C)C,-1.22,24.1,-13.2,-7.18,-1.54,-6.24,15.9,-0.0229,1.04,2.53,-30.7
Cc1ncsc1C(=O)NC1CCN(CCC(N)=O)CC1,-5.32,15.6,-3,11,-2.62,0.356,4.56,4.69,4.85,9.76,-1.54
Cn1cnnc1C1CCCN(C(=O)c2ccccc2Cl)C1 (configuration not stated),-3.26,18.2,-0.796,-3.37,1.67,0.632,5.74,6.09,11.4,25.9,-17.8
CNc1nc(C)c(C(=O)N2CCCCC2CN2CCCCCC2)s1 (configuration not stated),-4.61,21.3,-1.92,0.892,3.74,-1.63,8.72,-1.85,11.7,19.2,-9.37
O=C(NCc1nncn1-c1ccccc1)C1CC(=O)N(CC2CC2)C1 (configuration not stated),-6.4,5.41,-8.14,7.22,-3.3,24.4,-0.901,8.14,3.45,3.7,-2.19
Cc1nn(C)c(C)c1CNCc1ccc(N2CCOCC2)nc1,-1.63,11.4,6.09,-0.523,1.95,-1.5,10.6,13.4,8.33,25.3,-25.1
Cc1ccn2cc(C(=O)N3CCCC3c3c(C)nn(C)c3C)nc2c1 (configuration not stated),-7.15,8.86,7.77,-1.49,-3.79,1.5,9.09,4.07,5.21,0,-3.05
CN(CCNC(=O)N1CCN(Cc2ccon2)CC1)c1ccccc1,-4.87,5.33,-2.4,0.269,-5.75,2.6,12.2,-1.26,3.83,3.7,-4.99
Cc1cc(C(=O)N2CCCCC2c2nc(C)cs2)[nH]n1 (configuration not stated),-4.07,5.2,0.468,-1.4,5.62,-4.27,-2.03,-9.54,4.85,12.2,84.3
Cc1cc(C(=O)N2CCCC(c3noc(C)n3)C2)[nH]n1 (configuration not stated),-10.3,15.2,-4.15,16.6,10.3,-3.04,-2.21,12.9,8.37,21.5,-9.72
Cc1ncccc1OC1(C(=O)NCCNc2ccccc2)CCNCC1,-3.81,2.7,-15.1,6.77,3.48,-1.91,5.86,20.1,5.82,9.76,-4.02
CS(=O)(=O)NCCNC(=O)C1(c2cccc(Cl)c2)CC1,-0.857,9.72,-4.76,1.31,1.07,20.8,10.9,-17.9,3.16,7.69,-4.91
CC(C)N1CCC(Cc2cc(-c3ccccc3C(=O)O)ncn2)CC1,-1.66,52.7,4.35,-7.29,-0.988,2.09,5.3,17.4,4.3,6.49,-7.12
O=C(CN(C1=NCCCC1)c1ccccc1)c1ccccc1,-3.17,-2.63,3.38,-3.96,-3.21,-7.1,7.96,-2.85,-3.19,-10.4,-5.81
Cc1csc(N2CCN(Cc3cnc(C)s3)CC2C)n1 (configuration not stated),-4.06,5.48,3.55,-0.927,2.94,1.36,11.2,52.1,5.38,17.5,-2.04
Cn1nnc2cc(C(=O)N3CCCC3Cc3ccccc3)ccc21 (configuration not stated),-4.28,2.74,2.56,2.89,4.11,-3.18,5.68,7.53,0,5,-4.61
c1cc(CN2CCCC(c3noc(C4CC4)n3)C2)no1 (configuration not stated),0.187,-5.41,-9.37,9.04,4.25,-6.41,4.32,20.7,3.45,6.17,-4.15
Cc1ccc(N2CCCN(C(=O)C3(C#N)CCCCC3)CC2)nn1,-6.11,5.26,-4.48,3.79,6.39,1.53,0.668,-2.34,5.39,0,-14.5
CN(Cc1ccc(Cl)c(Cl)c1)C(=O)CNC(N)=O,-3.49,10.5,9.37,-5.68,3.6,-13,17.4,2.07,4.25,15.6,-1.83
CNS(=O)(=O)c1ccc(C(=O)NCCc2ccccn2)cc1,-1.2,13.2,-0.141,1.24,-0.28,-5.4,10.2,-22.9,7.39,16.1,-7.59
